This is a sample that favours compounds with a hit; in the whole collection about 3.8% have one here.
Shn3 inh set2 = reduction of Shn3 3'UTR firefly luciferase signal, primary screen, Schnurri-3 inhibitor project, cell-based, Clone20 osteoblasts, set 2. Clone20 osteoblast Shn3 3'UTR firefly luciferase, 24 h. inhibition, % at 12.5 µM. actives 0.52% (n = 360,000). AID 588674, 2011;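 active = mean inhibition of at least 75% with every replicate also reaching 75%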;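 note: 0% = median of neutral control wells and 100% = pilot-screen positive control compound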
697 NFkB inh = inhibitors of PMA/ionomycin-induced NF-kB reporter, 697 cells, primary screen, B-cell NF-kB inhibitor project, cell-based, luminescence, uHTS | inhibition, % at 4 µM | 697 B-cell NF-kB luciferase reporter, 16 h | actives 0.33% (n = 330,000); in the data active = inhibition above about 35%
Mdm2 MdmX PPI = inhibitors of human Mdm2-MdmX association, primary screen, cell-based, luminescence, split luciferase, SaOS-2, uHTS. Protein Mdm4 (Homo sapiens) + E3 ubiquitin-protein ligase Mdm2 (Homo sapiens), …. SaOS-2 split-luciferase Mdm2/MdmX complementation. inhibition, % at 8 µM. actives 3% (n = 330,000). AID 485346, 2010;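 active = inhibition of at least 50% at 8 µM in the primary screen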
Jurkat NFkB inh = inhibitors of induced NF-kB luciferase reporter, primary screen, TCR NF-kB activation inhibitor project, cell-based, luminescence, uHTS; inhibition, % at 4 µM; actives 0.53% (n = 330,000); Jurkat, PMA/ionomycin-induced NF-kB luciferase reporter; in the data active = inhibition above about 50%
Gli-Sufu block = Gli-Sufu pathway antagonists, primary screen, luciferase luminescence, Sufu-KO-LIGHT cells, uHTS; Sufu-KO-LIGHT fibroblasts, Gli luciferase reporter luminescence; inhibition, % at 5 µM; actives 0.74% (n = 340,000);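 active = inhibition above about 55%, limit read from the data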;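 note: 0% = DMSO-treated cells and 100% = wells with medium but no cells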
Mdm2 MdmX conf = Mdm2-MdmX complex disruptors, retested hits, confirmation, luminescence, single concentration; actives 55% (n = 10,000); inhibition, % at 8 µM; Mdm2-MdmX binding, luminescent assay; shares compounds with Mdm2 MdmX PPI; in the data active = inhibition above about 40%
Full FLuc ctr = full-length luciferase signal inhibition, confirmation, counter-screen for Mdm2/MdmX interaction inhibitor project, cell-based, single concentration, SaOS-2; actives 77% (n = 6,200); shares compounds with Mdm2 MdmX PPI; AID 504607, 2011; inhibition, % at 8 µM; SaOS-2 full-length luciferase counterscreen, luminescence;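 active = mean inhibition at 8 µM reaching about 37%, which flags the compound as non-specific, limit read from the data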;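 note: p53-null SaOS-2 cells with luciferase driven by a doxycycline-inducible promoter; compound on cells about two nights before reading with doxycycline added after day one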
* marks the source's active call; other numbers are inactive results; · = no result given.

SMILES	Shn3 inh set2	697 NFkB inh	Mdm2 MdmX PPI	Jurkat NFkB inh	Gli-Sufu block	Mdm2 MdmX conf	Full FLuc ctr
Cn1nc(C(F)(F)F)c(-c2ccc(Br)cc2)c1NC(=O)Nc1ccc(F)cc1F	·	-5.1	90.7*	18.3	3.4	50.4*	39.4*
Cc1cc(C(=O)OCC(N)=O)c(C)n1-c1ccccc1	-20.5	-9.5	-0.6	-15.6	-9.1	·	·
Nc1ccc(C(=O)N/N=C/c2sc(N3CCOCC3)nc2-c2ccccc2)cc1	-16.4	30.0	-3.2	2.9	2.1	·	·
Clc1ccc2c(c1)C(N1CCNCC1)Cc1ccccc1S2 (centres undefined)	-6.7	-19.8	100.8*	4.8	4.4	100.1*	39.2*
COc1ccc2cc(C(=O)N(C)CC(=O)Nc3ccccc3Br)ccc2c1	-73.6	-23.1	-53.6	-63.6	-13.5	·	·
CSc1cccc(NC(=S)N(CCCN2CCCC2)Cc2cccs2)c1	15.0	5.1	30.9	5.0	14.7	·	·
O=[N+]([O-])c1cccnc1N1CCC(c2cc(-c3ccc(Cl)cc3)n[nH]2)CC1	0.7	-35.4	54.3*	7.1	-17.0	1.1	·
COc1cc(/C=C/C(=O)OCC(=O)NCc2ccco2)ccc1O	-1.2	-1.4	53.7*	21.6	16.9	44.5*	82.6*
Cc1nc(SCC(=O)Nc2nccs2)c(C#N)c(C)c1C	19.4	-204.6	68.2*	24.1	-0.8	51.0*	110.3*
CC[C@@]1(C(=O)OC)N[C@H](CN(C)S(=O)(=O)c2ccc(-c3ccccc3)cc2)[C@@H]2C(=O)N(Cc3ccccc3)C(=O)[C@@H]21	7.2	1.4	90.5*	7.0	1.0	87.4*	45.5*
COc1ccc2nc(Nc3nc(CSc4nnnn4-c4ccccc4)cc(=O)[nH]3)nc(C)c2c1	19.1	-2.6	48.9	-9.4	13.6	·	·
O=C(Cc1ccccc1F)Nc1cccc(S(=O)(=O)N2CCOCC2)c1	6.9	-5.8	-0.8	-2.6	1.4	·	·
Cc1cc(C=C2C(=O)c3ccccc3C2=O)c(C)n1-c1ccccc1	20.6	-30.7	61.8*	-9.2	12.2	56.0*	34.3
Cc1ccc(NC(CC(=O)c2ccccc2)c2ccc(F)cc2)cc1 (centres undefined)	-14.8	-1.1	-29.1	-1.0	-10.2	·	·
CC1C(c2ccccc2)N(C)C(c2ccccc2)C(C)C1(O)C#Cc1ccccc1 (centres undefined)	2.5	6.8	71.2*	18.7	7.1	24.9	·
Cn1cc(CCNC(=O)CC2C(=O)NCCN2CC(c2ccccc2)c2ccccc2)cn1 (centres undefined)	-0.5	-2.5	17.9	2.6	-0.8	·	·
O=C(COC(=O)c1cccnc1)Nc1ccc2c(c1)OCO2	4.5	13.2	20.0	7.3	8.7	·	·
CC(=O)NC(C)(c1ccccc1)c1nc(-c2csc3ccccc23)cs1 (centres undefined)	18.7	·	·	·	·	·	·
CCC(C)NC(=O)CNC(=S)N(Cc1ccc(F)cc1)C1CCCCC1 (centres undefined)	1.6	-7.4	-11.7	4.5	4.8	·	·
CC(=O)Nc1nonc1-c1nc2ccccc2n1Cc1ccccc1	4.8	-10.7	69.9*	13.5	11.2	65.6*	117.7*
CC(C)(C)C(=O)NC(=S)NCc1ccccc1	10.8	-12.1	26.6	16.0	8.0	·	·
